Among all 340,000 compounds or so, about 6,900 (2%) were called active. The sample holds actives, similar compounds and a random draw of the others, so the mix is not that of the screen. Rule as the data show it: active = inhibition above about 30%; inactive = below that, where a call was filed.
molecular target: D(2) dopamine receptor (Homo sapiens) (UniProt P14416); experiment: HTS Assay for Allosteric Antagonists of the Human D2 Dopamine Receptor: Primary Screen for Antagonists; details: HEK293 TREx D2 cells, calcium flux, dopamine EC80; at 10 µM; active compounds read high; also: 0% is about no effect
Sequence (P14416 whole entry, looked up): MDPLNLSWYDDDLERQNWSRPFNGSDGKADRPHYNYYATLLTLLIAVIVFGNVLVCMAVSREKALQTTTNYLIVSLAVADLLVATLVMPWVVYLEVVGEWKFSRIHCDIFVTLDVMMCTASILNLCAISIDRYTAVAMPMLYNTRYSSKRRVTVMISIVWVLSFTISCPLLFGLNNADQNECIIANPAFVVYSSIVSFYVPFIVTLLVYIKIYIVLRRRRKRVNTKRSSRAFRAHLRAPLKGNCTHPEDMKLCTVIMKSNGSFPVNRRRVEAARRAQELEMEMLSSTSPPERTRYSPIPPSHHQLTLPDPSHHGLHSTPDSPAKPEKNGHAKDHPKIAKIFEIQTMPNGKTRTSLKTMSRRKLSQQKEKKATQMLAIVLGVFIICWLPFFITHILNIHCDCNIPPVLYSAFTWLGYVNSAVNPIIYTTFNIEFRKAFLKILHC
Method in brief: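 Tetracycline-induced HEK293 T-REx cells expressing D2 force-coupled to calcium signalling were dye-loaded, exposed to compound for 180 s, then challenged with an EC80 of dopamine; calcium flux was followed kinetically for a further 180 s.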

inhibition, active:
O=C(CN1CCC(O)(c2ccccc2)CC1)Nc1ccc2c(c1)OCCO2 94.9%
O=[N+]([O-])c1ccccc1Nc1ccc(O)cc1 48.5%
Cc1c(C(=O)Nc2cccc(-c3nnc4n3CCCCC4)c2)oc2ccccc12 60%
CCOCc1c(C(=O)N2CCN(Cc3ccc(Br)s3)CC2)oc2ccccc12 32.1%
Cc1ccc(OCC(O)CN2CCN(CC(O)COc3ccc(C)cc3Cl)CC2)c(Cl)c1 (stereo not drawn) 78.4%
CCC(=O)Nc1ccc2c(c1)nc(CCN1CCN(c3ccccn3)CC1)n2C 57%
CC(=O)Nc1ccc(NC(=O)C(C)OC(=O)c2ccccc2C(=O)c2ccc(Cl)c([N+](=O)[O-])c2)cc1 (stereo not drawn) 36.3%
COc1ccccc1CNC(=O)CCCNS(=O)(=O)c1cccc2nsnc12 42.4%
Cn1c(SCC(=O)Nc2ccc(Br)cc2F)nnc1-c1ccco1 31%
CC(C)(C)C(=O)OCc1nc(-c2ccc(O)c(O)c2)cs1 93.7%
COc1ccc(NC(=O)CC2SC(N3CCCCC3)=NC2=O)cc1OC (stereo not drawn) 40.6%
Cc1ccccc1C(=O)NC(=S)NC1CC1 31.1%
CN1CCN(c2ccc([N+](=O)[O-])c(Sc3nc4ccccc4[nH]3)c2)CC1 88.9%
O=C(O)Cc1sc(-c2ccc(C(=O)O)cc2)nc1-c1ccccc1 32.7%
O=C(N[C@@H](Cc1ccccc1)C(=O)OCc1ccccc1)c1nc[nH]c1C(=O)NC1CCNCC1 76.1%
COc1ccc(CCNCc2c(-c3ccccc3)n(C)c3ccccc23)cc1 45.6%
O=C(CSc1ccccc1)Nc1cc(Cl)ccc1Oc1ccccc1 41.8%
O=C(NC(=O)c1ccccc1)Nc1ccccc1O 40%
Cc1ccc(OCCCCN2CCCCC2)c(Br)c1 73.5%

inhibition, inactive:
COc1ccccc1-c1oc2ccccc2c1C#CCCCCO 13.9%
O=C(COC(=O)c1cccc(Cl)c1)NC1CCCCCCC1 4.87%
Cc1ccc2oc(=O)c3cnn(CC(=O)N4CCN(c5ccccn5)CC4)c3c2c1 -21.9%
CCc1ccc(S(=O)(=O)Nc2cc3c(cc2N2CCCCC2)n(C)c(=O)c(=O)n3C)cc1 4.98%
CCN(C(=O)COC(=O)c1c(C)nn(-c2ccccc2)c1Cl)c1c(N)n(Cc2ccccc2)c(=O)[nH]c1=O -3.1%
O=C(C1Cc2ccccc2CN1C(=O)c1ccco1)N1CCN(c2ccccc2)CC1 (stereo not drawn) -4.55%
Cn1c(N)c(C(=O)COC(=O)COc2ccc(Cl)cc2)c(=O)n(C)c1=O 20.2%
O=C(O)c1ccc(Cn2c(=S)[nH]c3cc(Cl)ccc3c2=O)cc1 -1.7%
COc1ccc(-c2c(C#Cc3ccccc3)c3ccccc3n2C)cc1 9.11%
CC(C)(C)SCCNC(=O)c1cccc([N+](=O)[O-])c1 7.44%
CCOc1ccccc1NC(=O)CCS(=O)(=O)c1cccc2nsnc12 4.79%
CCNC(=O)c1cccc(NC(=O)C2CC(=O)N(CCc3ccccc3)C2)c1 (stereo not drawn) -18%
COc1ccc(N2CCN(Cc3ccc(Br)s3)CC2)cc1 -12.7%
COc1cccc(NC(=O)CN(C)CC(=O)c2c(N)n(Cc3ccccc3)c(=O)n(C)c2=O)c1 -15.4%
N#Cc1ccc(C2=CC(=O)C[C@H](c3ccc(Cl)cc3)C2)cc1 -1.65%
Cc1cccc(C(=O)OC(C)CN2CCCC2)c1 (stereo not drawn) -14%
Cc1c(CN2CCC(C)CC2)c(=O)n(-c2ccccc2)n1C -7.69%
COc1cc(C(=O)Nc2ncccc2C)ccc1OCC(=O)N1CCOCC1 -21.1%
O=C(O)c1ccccc1C(=O)Nc1ccccc1[N+](=O)[O-] 7.04%
CCC(=O)c1ccc(OCC(=O)Nc2ccc(N3CCCCC3)cc2)cc1 19%
CC(C)(C)c1ccc(S(=O)(=O)N2CCN(C(=O)c3ccc4c(c3)C(=O)N(Cc3ccncc3)C4=O)CC2)cc1 -6.14%
O=S(=O)(Nc1ccc2nc(N3CCOCC3)sc2c1)c1ccccc1 -2.59%
CN(C)CCOCCOc1ccc(Cl)c2ccccc12 -4.55%
Cc1onc(C(=O)NN)c1-c1csc(COc2ccccc2)n1 20.6%
COc1cc(C)c(C)cc1S(=O)(=O)N1CCCc2ccccc21 -2.59%
Cc1cccc(C)c1NC(=O)COC(=O)c1c(C)nn(-c2ccccc2)c1C 1.57%
Cc1ccc(CN2CCN(/N=C/c3cccnc3)CC2)c(C)c1 -10.4%
Cc1cc(C)cc(NC(=S)NCc2ccc(F)cc2)c1 17.7%
CN(CC(=O)Nc1ccc(F)cc1)CC(=O)N1CCCCC1 -7.3%
CC(OC(=O)c1ccccc1NCCO)C(=O)Nc1ccnn1C(C)C (stereo not drawn) -18.3%
Cc1ccc(C(=O)CN2C(=O)NC3(CCOc4ccccc43)C2=O)s1 (stereo not drawn) -0.39%
COC(c1ccccc1)c1nnc(CCC(=O)N2CCN(CCOc3ccccc3)CC2)o1 (stereo not drawn) -8.4%
Cn1c(-c2ccc(F)cc2)cc2onc(-c3ccccc3Cl)c2c1=O 8.07%
O=C(Nc1ccccn1)C1CCN(S(=O)(=O)c2ccccc2)CC1 5.14%
CC(=O)c1cnc(-c2ccccc2)s1 -11.4%
COc1ccc(N(CCC(=O)NCCc2ccccc2)S(=O)(=O)c2ccc(C)cc2C)cc1 -18.2%
Cc1ccc(C(CC(=O)O)NC(=O)c2ccc(S(=O)(=O)N3CCCC3)cc2)cc1 (stereo not drawn) 8.12%
O=c1ccc2c(-c3ccccc3S(=O)(=O)O)c3ccc(O)c(O)c3oc-2c1O 13.3%
COc1ccc(C(=O)NCc2ccc(Cl)cc2)cc1S(=O)(=O)N1CCCC1 -28.1%
CN1CCN(/N=C/c2ccc(-c3ccc([N+](=O)[O-])cc3)o2)CC1 11.1%
COC(=O)CNS(=O)(=O)c1ccc(OC)cc1 6.78%
COc1cccc(CNC(=O)COC(=O)CN2C(=O)NC3(CCCCC3C)C2=O)c1 (stereo not drawn) 4.18%
CCCC1C(=O)N2C(N(C)C)=Nc3ccc(C)cc3N2C1=O (stereo not drawn) -7.75%
COc1ccc(CNC(=O)CN2C(=O)NC3(CCCc4sccc43)C2=O)cc1 (stereo not drawn) 2.45%
CC(=O)c1sc(N)nc1C 9.17%
O=C(COC(=O)c1cc(=O)[nH]c2ccccc12)NCc1cccc(Cl)c1 -19.7%
CCc1nn(CC(=O)N2CCN(CC)CC2)c(=O)c2cccn12 1.45%
CCO[C@@H]1OC(C(=O)N2CCOCC2)=C[C@H](C)[C@H]1CCCO -3.13%
O=C(O)CN1c2cccc3cccc(c23)S1(=O)=O 14.3%
O=C(COC(=O)C1(c2ccc(F)cc2)CCCC1)N1CCNC1=O 7.82%
CCN(CC(=O)NCc1cccs1)C(=O)c1ccc(OC)c(S(=O)(=O)N2CCOCC2)c1 13.8%
CNC(=O)C(NC(=O)c1ccccc1)=C(C)C -6.51%
O=C(CCNS(=O)(=O)c1ccccc1)NCCCc1ccccc1 21%
O=C(c1ccc(Cl)nc1)N1CCN(S(=O)(=O)c2ccc3c(c2)OCCO3)CC1 -22.8%
CCN(CC)CCCNC(=O)c1ccc2c(=O)n(Cc3ccc4c(c3)OCO4)c(=S)[nH]c2c1 16.5%
O=C1c2ccccc2C(=O)N1CCC#Cc1ccc2cc(C3(O)CCCCC3)oc(=O)c2c1 -4.36%
OCC1(CCOc2ccccc2)CCN(Cc2cn[nH]c2-c2ccccc2)CC1 -12.6%
COc1cc(C(=O)N(C)Cc2cccc(OC)c2OC)ccc1OCC(=O)Nc1cccc(C(F)(F)F)c1 -10.9%
COCCNCCOCCOc1cccc(OC)c1 -3.27%
CC(C)CCN1CCN(C/C=C/c2ccco2)CC1CCO (stereo not drawn) -9.65%
CCn1c(COc2ccccc2)nnc1SCC(=O)NCc1ccco1 -10.2%
CCN(CC)CCNC(=O)c1ccc(NS(=O)(=O)c2ccc3c(c2)OCCO3)cc1 1.77%
CC(=O)c1cccc(NC(=O)c2cc(C)nn2-c2ccccc2)c1 -7.81%
O=S(=O)(c1ccc(OCC(O)CN2CCN(c3ccccc3Cl)CC2)cc1)N1CCOCC1 (stereo not drawn) -9.57%
Cc1ccc(-c2cc(C(=O)NC3CCN(Cc4ccccc4)CC3)c3ccccc3n2)cc1 -27.8%
CCCCc1ccc(NS(=O)(=O)c2cccc(C(=O)N3CCCN(C)CC3)c2)cc1 16.6%
Nc1cc(N)nc(SCC(=O)Nc2cccc(S(=O)(=O)N3CCCCC3)c2)n1 3.49%
CCOc1ncccc1C(=O)OCC(=O)c1c[nH]c2ccccc12 12.3%
O=C(CSc1ccccc1)Nc1cccc(S(=O)(=O)N2CCCCC2)c1 0.706%

From PubChem BioAssay AID485344 (National Center for Advancing Translational Sciences (NCATS), 2010)
